Laboratory results reported in PubChem BioAssay AID540300 (National Center for Advancing Translational Sciences (NCATS), 2011).
The other results are listed elsewhere or left out. Values without a mark were called inactive. Calls follow the shape of the dose curve; as a rule, active = well fitted curve in the direction sought with a large enough effect; inconclusive = small, poorly fitted or top-dose-only effect, or another doubt; inactive = no such curve, though single readings can be large or run the other way.

Assay: Inhibitors of DNA Polymerase Beta: Hit Validation in Klenow Fragment Assay
Conditions: Klenow exo- polymerase counter-screen, fluorescent DNA substrate; series mostly up to 57.1 µM; activity change, negative = inhibition: at the top concentration
Description: The base excision repair system in human cells is a target for therapeutic modulation of the response to irradiation treatment and DNA-damaging drugs. A key enzyme in this system is the bi-functional DNA polymerase known as DNA polymerase beta (pol b). […] Using an integrated approach involving discovery of small molecule probes for pol b via qHTS and validation by crystallography and kinetics along with cell-based validation experiments, we will test the hypothesis that base excision repair can be strategically modulated in human cells by targeting pol b. Thus, we anticipate the pol b-specific probes emerging from this research will serve as starting points in the development of clinical agents for use in down regulation of DNA base excision repair during therapeutic interventions against cancer. After the completion of the qHTS against the Molecular Libraries Small Molecular Repository (MLSMR), cherry picked compounds were re-affirmed in the primary qHTS pol beta assay and further characterized in several follow-up assays. An E. coli Klenow exo- fragment assay was used as a counter screen assay. The Klenow exo- fragment is a large protein fragment of DNA polymerase which lack exonuclease activity. Measuring compounds activity against the Klenow exo- fragment helps identifying promiscuous compounds. […] NIH Chemical Genomics Center [NCGC] NIH Molecular Libraries Probe Centers Network [MLPCN] MLPCN Grant: MH090863-01 Assay Submitter (PI): Samuel Wilson, National Institute of Environmental Health Sciences (NIEHS), NIH Assay Submitter (PI): Samuel Wilson, National Institute of Environmental Health Sciences (NIEHS), NIH
A stepwise description of the 1536-well assay is shown as described in primary assay. Three microliters of reagents (buffer in column 3 and 4 as negative control and 5nM Klenow enzyme in columns 1, 2, and 5-48) will be dispensed into 1,536-well black solid-bottomed plate. Compounds (23nl) will be transferred via Kalypsys pin tool equipped with 1536-pin array (10nl slotted pins, V&P Scientific, San Diego, CA). The plates will then be incubated for 15 min at room temperature, and 1 µl substrate of tripartate ds DNA (50nM final concentration) will be added to start the reaction and kinetically read twice at 0 min and 10 min on ViewLux reader.

| SMILES | activity change, negative = inhibition [%] |
| --- | --- |
| Cc1c(CCC(=O)O)c(=O)oc2c(C)c(OCc3ccccc3Cl)ccc12 | -24.9 |
| Cc1c(CC(=O)N2CCN(C(=O)C3COc4ccccc4O3)CC2)c(=O)oc2c(O)c(O)ccc12 (stereo not given) | -21.1 |
| O=C(CN1CCN(S(=O)(=O)c2cc(Cl)ccc2Cl)CC1)c1ccc(O)c(O)c1 | -17.8 |
| O=C(Nc1ccc(S(=O)(=O)Nc2nccs2)cc1)c1cc(-c2ccncc2)nc2ccccc12 | -1.27 |
| O=C(c1cc2c(s1)CCC2)N1CCN(c2ccccc2)CC1 | -32 |
| COc1cc([C@H](Cc2ccccc2)NC(C)=O)oc(=O)c1 | -12.9 |
| Cc1ccc2nc(-c3ccncc3)cc(C(=O)Nc3ccc(OC(F)F)cc3)c2c1 | -10.5 |
| Cc1ccc(C(=O)Oc2coc(CSc3nnc(NC(=O)c4cccs4)s3)cc2=O)cc1C | -19.3 |
| COc1ccc(Cc2nnc(NC(=O)Cc3cccs3)s2)cc1 | -32.8 |
| CCOc1ccccc1/C=c1\sc2nc(-c3ccco3)nn2c1=O | -37.9 |
